A number with no mark means an inactive call. For some of these results: Measured potencies and affinities stand elsewhere. Active and inactive are the calls of the source. Unless noted, the rule behind the calls is not given here.
Experiments:
[1] = antimalarial activity against Dd2 strain (AID 2302;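 active = growth inhibition above 50% at the single 2 µM test dose, taken to imply half-maximal potency below 2 µM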;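 note: 0% = DMSO untreated growth and 100% = chloroquine plus artemisinin killed control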); conditions: P. falciparum Dd2 in RBCs, LDH growth readout, 72 h; at 2 µM; active compounds read high
[2] = human hepatoma cell viability loss – ATP luminescence, cytotoxicity control for P. falciparum antimalarial project, primary screen (AID 2303;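 active = inhibition above 50%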;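 note: 0% = DMSO wells and 100% = digitonin-killed cells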); conditions: HepG2 viability, 24-48 h, at 10 µM, active compounds read high
[3] = target: L-lactate dehydrogenase (Plasmodium falciparum (isolate CDC / Honduras)) (UniProt Q27743); assay: PfLDH activity inhibition – cell lysate, 3D7 strain, counter-screen for P. falciparum growth inhibition project (AID 2304);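 note: 0% = vehicle and 100% = reference inhibitor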; conditions: P. falciparum 3D7 crude extract, LDH APAD/NBT absorbance; at 2 µM; active compounds read high
[4] = inhibition of 3D7 malaria parasite growth – strain 3D7 (AID 2306);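 note: 0% = DMSO wells and 100% = chloroquine plus artemisinin control wells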; conditions: P. falciparum 3D7 erythrocytic growth, LDH absorbance, 72 h; at 2 µM; active compounds read high
[5] = target: Calcium-dependent protein kinase 1 (Plasmodium falciparum (isolate 3D7)) (UniProt P62344); assay: PfCDPK1 kinase inhibitors, biochemical, TCAMS library (AID 1159585; cut-off not given, nearly all actives have IC50 up to about 0.98 µM;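 note: inhibitors leave more ATP so luminescence rises with inhibition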); conditions: recombinant PfCDPK1, Kinase-Glo ATP depletion luminescence
[6] = target: Plasmodium falciparum protein kinase 6 (PK6, PF3D7_1337100) (UniProt Q8IDW1); assay: PfPK6 kinase inhibitors, biochemical, TCAMS library (AID 1159586); conditions: recombinant PfPK6, Kinase-Glo ATP depletion luminescence
[7] = target: Protein kinase 7 (PK7), Plasmodium falciparum 3D7 (PF3D7_0213400) (UniProt Q7YTF7); assay: inhibition of Plasmodium PK7 catalytic activity – biochemical, TCAMS antimalarial set, Kinase-Glo luminescence (AID 1159587); conditions: recombinant PfPK7, Kinase-Glo ATP depletion luminescence
[8] = target: Calcium-dependent protein kinase 4 (Plasmodium falciparum (isolate 3D7)) (UniProt Q8IBS5); assay: PfCDPK4 kinase inhibitors, biochemical, TCAMS library (AID 1159588; cut-off not given, nearly all actives have IC50 up to about 0.91 µM); conditions: recombinant PfCDPK4, Kinase-Glo ATP depletion luminescence
Chain of Calcium-dependent protein kinase 4 (Plasmodium falciparum (isolate 3D7)) (Q8IBS5 whole entry, looked up): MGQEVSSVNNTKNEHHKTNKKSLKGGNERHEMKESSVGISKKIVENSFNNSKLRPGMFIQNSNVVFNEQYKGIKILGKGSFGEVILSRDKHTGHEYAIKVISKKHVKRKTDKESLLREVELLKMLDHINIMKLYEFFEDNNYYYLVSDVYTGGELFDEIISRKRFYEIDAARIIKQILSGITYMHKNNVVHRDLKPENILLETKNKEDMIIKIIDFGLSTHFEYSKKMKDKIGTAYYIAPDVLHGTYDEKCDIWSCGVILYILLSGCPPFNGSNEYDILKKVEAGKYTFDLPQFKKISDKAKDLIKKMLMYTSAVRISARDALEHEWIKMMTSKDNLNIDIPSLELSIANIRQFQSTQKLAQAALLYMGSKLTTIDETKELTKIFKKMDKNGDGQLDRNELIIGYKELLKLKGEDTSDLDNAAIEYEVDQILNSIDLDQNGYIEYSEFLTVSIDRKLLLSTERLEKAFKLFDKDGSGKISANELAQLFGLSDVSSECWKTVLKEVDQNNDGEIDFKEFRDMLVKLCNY

Chain of Calcium-dependent protein kinase 1 (Plasmodium falciparum (isolate 3D7)) (P62344 whole entry, looked up): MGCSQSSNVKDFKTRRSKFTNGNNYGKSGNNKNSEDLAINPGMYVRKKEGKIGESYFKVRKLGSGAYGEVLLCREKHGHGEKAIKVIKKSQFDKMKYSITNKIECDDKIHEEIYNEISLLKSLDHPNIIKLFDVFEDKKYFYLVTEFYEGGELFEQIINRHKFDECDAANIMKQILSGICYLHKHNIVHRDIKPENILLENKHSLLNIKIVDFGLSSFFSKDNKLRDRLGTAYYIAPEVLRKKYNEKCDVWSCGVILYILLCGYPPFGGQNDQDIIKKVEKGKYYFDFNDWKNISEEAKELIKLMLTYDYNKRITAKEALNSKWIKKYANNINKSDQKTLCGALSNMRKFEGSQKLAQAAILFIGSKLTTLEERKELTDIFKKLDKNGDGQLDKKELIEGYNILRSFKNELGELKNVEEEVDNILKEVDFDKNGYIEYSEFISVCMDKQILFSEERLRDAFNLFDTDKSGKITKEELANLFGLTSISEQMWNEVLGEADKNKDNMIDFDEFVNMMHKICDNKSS
Chain of L-lactate dehydrogenase (Plasmodium falciparum (isolate CDC / Honduras)) (Q27743 whole entry, looked up): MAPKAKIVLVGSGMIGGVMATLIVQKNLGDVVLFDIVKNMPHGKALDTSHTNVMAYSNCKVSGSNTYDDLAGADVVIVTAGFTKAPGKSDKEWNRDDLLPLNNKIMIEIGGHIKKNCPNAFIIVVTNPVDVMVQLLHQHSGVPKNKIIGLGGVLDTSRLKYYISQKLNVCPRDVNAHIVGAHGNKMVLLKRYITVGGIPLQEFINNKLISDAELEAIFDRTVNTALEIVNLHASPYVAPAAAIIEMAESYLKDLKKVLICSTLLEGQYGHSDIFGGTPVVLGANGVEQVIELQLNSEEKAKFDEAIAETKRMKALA
Chain of Plasmodium falciparum protein kinase 6 (PK6, PF3D7_1337100) (Q8IDW1 1-305): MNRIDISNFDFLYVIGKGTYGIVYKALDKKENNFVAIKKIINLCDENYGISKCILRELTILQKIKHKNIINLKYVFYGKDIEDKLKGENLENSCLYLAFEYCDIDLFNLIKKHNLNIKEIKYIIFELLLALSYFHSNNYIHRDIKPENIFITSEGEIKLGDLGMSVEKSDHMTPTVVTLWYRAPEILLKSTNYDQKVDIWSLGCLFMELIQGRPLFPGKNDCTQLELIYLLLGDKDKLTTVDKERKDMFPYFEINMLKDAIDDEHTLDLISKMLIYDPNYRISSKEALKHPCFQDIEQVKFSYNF
Chain of Protein kinase 7 (PK7), Plasmodium falciparum 3D7 (PF3D7_0213400) (Q7YTF7 1-343): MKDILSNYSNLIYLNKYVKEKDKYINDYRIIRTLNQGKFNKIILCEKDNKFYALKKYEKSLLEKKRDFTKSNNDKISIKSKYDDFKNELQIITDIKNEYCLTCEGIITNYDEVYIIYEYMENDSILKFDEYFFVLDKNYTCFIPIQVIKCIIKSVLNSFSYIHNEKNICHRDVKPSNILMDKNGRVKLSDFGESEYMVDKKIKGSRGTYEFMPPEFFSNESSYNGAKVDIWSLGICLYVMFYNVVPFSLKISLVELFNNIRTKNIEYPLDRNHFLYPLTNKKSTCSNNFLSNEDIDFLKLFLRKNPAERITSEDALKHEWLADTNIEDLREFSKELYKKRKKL

For `Cc1cc(NCC2CCN(CC3CCCCC3)C2)nc(Nc2ccc(Cl)cc2)n1` (stereo not given), the growth inhibition [1] was 74% (active), the inhibition [2] was 2% and the inhibition [3] was -3%. For the same compound, the growth inhibition [4] was 101% (active), the outcome [5] was “inactive” and the outcome [6] was “inactive”. For the same compound, the outcome [7] was “inactive” and the outcome [8] was “inactive”.

For `Fc1ccc2nc(-c3cccc(-c4cccc(CNCc5ccccc5)c4)c3)[nH]c2c1`, the growth inhibition [1] was 52% (active), the inhibition [2] was 24% and the inhibition [3] was -9%. The growth inhibition [4] was 102% (active), the outcome [5] was “inactive” and the outcome [6] was “inactive”. For the same compound, the outcome [7] was “inactive” and the outcome [8] was “inactive”.

In the case of `CN(C)c1ccc(C2c3nc[nH]c3CCN2C(=O)Nc2cccc([N+](=O)[O-])c2)cc1` (stereo not given), the growth inhibition [1] is reported as 15%, the inhibition [2] is reported as -5% and the inhibition [3] is reported as 1%. The growth inhibition [4] was 98% (active), the outcome [5] was “inactive” and the outcome [6] was “inactive”. The outcome [7] was “inactive” and the outcome [8] was “inactive”.

With `Cc1cccc2[nH]c(-c3cccc(-c4ccc(CNCc5cccc(N)c5)cc4)c3)nc12` the growth inhibition [1] was 93% (active), the inhibition [2] was 19% and the inhibition [3] was -3%. The growth inhibition [4] was 101% (active), the outcome [5] was “inactive” and the outcome [6] was “inactive”. For the same compound, the outcome [7] was “inactive” and the outcome [8] was “inactive”.

With `CC(Cc1ccc(OCCN2CCN(c3cccc(C(F)(F)F)c3)CC2)cc1)NCC(O)c1cccc(C(F)(F)F)c1` (stereo not given) the growth inhibition [1] was 91% (active), the inhibition [2] was 11% and the inhibition [3] was 0%. For the same compound, the growth inhibition [4] was 97% (active), the outcome [5] was “inactive” and the outcome [6] was “inactive”. For the same compound, the outcome [7] was “inactive” and the outcome [8] was “inactive”.

In the case of `Cc1cccc2sc(N(CCCn3ccnc3)C(=O)C=Cc3cccs3)nc12`, the growth inhibition [1] is reported as 9%, the inhibition [2] is reported as -6% and the inhibition [3] is reported as 2%. The growth inhibition [4] was 91% (active), the outcome [5] was “inactive” and the outcome [6] was “inactive”. For the same compound, the outcome [7] was “inactive” and the outcome [8] was “inactive”.

For `Cc1ccc(C(=O)Nc2ccc(F)c(F)c2F)cc1S(=O)(=O)N1CCCCC1`, the growth inhibition [1] was 69% (active), the inhibition [2] was 3% and the inhibition [3] was -8%. For the same compound, the growth inhibition [4] was 92% (active), the outcome [5] was “inactive” and the outcome [6] was “inactive”. For the same compound, the outcome [7] was “inactive” and the outcome [8] was “inactive”.

In the case of `O=C(Nc1ccc(N2CCCN(Cc3cccc(F)c3)CC2)cc1)c1ccc(F)cc1`, the growth inhibition [1] is reported as 95% (active), the inhibition [2] is reported as 0% and the inhibition [3] is reported as 3%. For the same compound, the growth inhibition [4] was 96% (active), the outcome [5] was “inactive” and the outcome [6] was “inactive”. The outcome [7] was “inactive” and the outcome [8] was “inactive”.

With `CN(Cc1ccccc1)C1CCN(c2cc(NC(=O)c3cccc(F)c3)ccn2)CC1` the growth inhibition [1] was 3%, the inhibition [2] was 2% and the inhibition [3] was -2%. The growth inhibition [4] was 93% (active), the outcome [5] was “inactive” and the outcome [6] was “inactive”. The outcome [7] was “inactive” and the outcome [8] was “inactive”.

In the case of `CCOC(=O)NC1=NC(C)(C)N(OCCCOc2cc(Cl)c(Cl)cc2Cl)C(NC(=O)OCC)=N1`, the growth inhibition [1] is reported as 97% (active), the inhibition [2] is reported as 63% (active) and the inhibition [3] is reported as 5%. For the same compound, the growth inhibition [4] was 91% (active), the outcome [5] was “inactive” and the outcome [6] was “inactive”. For the same compound, the outcome [7] was “inactive” and the outcome [8] was “inactive”.

Compound `CC(=Nc1ccc(Cl)c(Cl)c1)N(C)C` has a growth inhibition [1] of 0%, an inhibition [2] of -6% and an inhibition [3] of 2%. For the same compound, the growth inhibition [4] was 98% (active), the outcome [5] was “inactive” and the outcome [6] was “inactive”. For the same compound, the outcome [7] was “inactive” and the outcome [8] was “inactive”.

Work on `CN(C)CCCNCc1ccc(-c2ccc(C(F)(F)F)cc2)cc1` yielded a growth inhibition [1] of 35%, an inhibition [2] of 30% and an inhibition [3] of -4%. For the same compound, the growth inhibition [4] was 96% (active), the outcome [5] was “inactive” and the outcome [6] was “inactive”. For the same compound, the outcome [7] was “inactive” and the outcome [8] was “inactive”.

Work on `c1ccc2c(c1)CN(CC1CC1)CC1(CCN(Cc3c[nH]c4cnccc34)CC1)O2` yielded a growth inhibition [1] of 14%, an inhibition [2] of 30% and an inhibition [3] of -1%. The growth inhibition [4] was 101% (active), the outcome [5] was “inactive” and the outcome [6] was “inactive”. The outcome [7] was “inactive” and the outcome [8] was “inactive”.

With `O=C(O)C1Cc2c([nH]c3ccccc23)C(c2ccc(Cl)cc2Cl)N1` (stereo not given) the growth inhibition [1] was 100% (active), the inhibition [2] was 7% and the inhibition [3] was 0%. For the same compound, the growth inhibition [4] was 91% (active), the outcome [5] was “inactive” and the outcome [6] was “inactive”. For the same compound, the outcome [7] was “inactive” and the outcome [8] was “inactive”.

In the case of `Cc1cc(=O)[nH]c(-n2nc(C)cc2NC(=O)CC(c2ccccc2)c2ccccc2)n1`, the growth inhibition [1] is reported as 62% (active), the inhibition [2] is reported as 42% and the inhibition [3] is reported as 2%. For the same compound, the growth inhibition [4] was 90% (active), the outcome [5] was “inactive” and the outcome [6] was “inactive”. For the same compound, the outcome [7] was “inactive” and the outcome [8] was “inactive”.

With `Cc1cc(NN=Cc2ccccc2[N+](=O)[O-])c2cc(C(F)(F)F)ccc2n1` the growth inhibition [1] was 39%, the inhibition [2] was -5% and the inhibition [3] was 1%. The growth inhibition [4] was 97% (active), the outcome [5] was “inactive” and the outcome [6] was “inactive”. For the same compound, the outcome [7] was “inactive” and the outcome [8] was “inactive”.

For `O=C1CCCN1CCCNCc1ccc(-c2ccc(-c3nc4ccc(C(F)(F)F)cc4[nH]3)s2)cc1`, the growth inhibition [1] was 96% (active), the inhibition [2] was 9% and the inhibition [3] was -4%. The growth inhibition [4] was 100% (active), the outcome [5] was “inactive” and the outcome [6] was “inactive”. For the same compound, the outcome [7] was “inactive” and the outcome [8] was “inactive”.

In the case of `Cc1cccc2[nH]c(-c3cccc(-c4cccc(CN5CCN(c6ccncc6)CC5)c4)c3)nc12`, the growth inhibition [1] is reported as 96% (active), the inhibition [2] is reported as 47% and the inhibition [3] is reported as -5%. For the same compound, the growth inhibition [4] was 102% (active), the outcome [5] was “inactive” and the outcome [6] was “inactive”. The outcome [7] was “inactive” and the outcome [8] was “inactive”.

With `Cc1nnsc1C(=O)Nc1ccc(-c2ccc(-c3nc4ccccc4[nH]3)s2)cc1` the growth inhibition [1] was 38%, the inhibition [2] was 49% and the inhibition [3] was 4%. For the same compound, the growth inhibition [4] was 92% (active), the outcome [5] was “inactive” and the outcome [6] was “inactive”. For the same compound, the outcome [7] was “inactive” and the outcome [8] was “inactive”.

With `Cn1cc(C2CCN(CCCCCNC(=O)/C=C/c3ccc(Cl)c(Cl)c3)CC2)c2cc(O)ccc21` the growth inhibition [1] was -2%, the inhibition [2] was 11% and the inhibition [3] was -2%. For the same compound, the growth inhibition [4] was 94% (active), the outcome [5] was “inactive” and the outcome [6] was “inactive”. The outcome [7] was “inactive” and the outcome [8] was “inactive”.

— PubChem BioAssay
